A short description of assay [1]: qHTS assay for small molecules that induce genotoxicity in human embryonic kidney cells expressing luciferase-tagged ATAD5 - cell viability (AID 651634; calls by dose curve; note: nearly all actives have a fitted effect of over 25% in size; note: potency is the fitted concentration of half-maximal effect). The essentials: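 HEK293T cells carrying luciferase-tagged ATAD5, 2,000 cells/well, exposed to compound for 15.5 hr at 37C. Viability read as live-cell protease activity by CellTiter-Fluor fluorescence after 30 min at 37C.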
A general note: qHTS replaces the single test concentration by a dilution series.

A short description of assay [2]: qHTS assay for small molecule disruptors of the mitochondrial membrane potential (AID 720635). Note: potency is the fitted concentration of half-maximal effect. The essentials:
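HepG2 cells (2,000/well) attached overnight at 37C, then took compound for 1 hr at 37C, 5% CO2. Mito-MPS dye was added for 30 min; fluorescence was read at 490/535 nm (monomers) and 540/590 nm (aggregates).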

Assay [3] is described as follows: qHTS assay to test for compound auto fluorescence at 590 nm (red) in HepG2 cells (AID 720674). The essentials: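 Rose Bengal sodium served as the red fluorophore standard. HepG2 monolayers (overnight attachment, MEM with 10% FBS) were exposed to test compounds for 1 hr at 37 C and read at Ex 540/Em 590 nm.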
The nature of assay [4]: qHTS assay to test for compound auto fluorescence at 460 nm (blue) in HEK293 cells (AID 720678). Summed up:
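Measured: blue fluorescence (Ex 405/Em 460 nm) of compound-treated HEK293 cells, incubated overnight at 37C with 5% CO2 and scaled to triamterene equivalents.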

Assay [5] is described as follows: qHTS assay to test for compound auto fluorescence at 535 nm (green) in HEK293 cells (AID 720680).
Assay [6] is described as follows: qHTS assay to test for compound auto fluorescence at 590 nm (red) in HEK293 cell free culture (AID 720683). The essentials:
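Tox21 10K library compounds were pinned into cell-free DMEM with 10% FBS and fluorescence was read at excitation 540 nm. Activity is expressed as Rose Bengal sodium equivalency.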

In assay [7] the target is Glucocorticoid receptor (Homo sapiens) (UniProt P04150). As to the kind of experiment: qHTS assay to identify small molecule agonists of the glucocorticoid receptor (GR) signaling pathway (AID 720691; active = well fitted activation curve with a large enough effect in the signal ratio in the repeat runs, not every such curve was filed as active; the % refers to the signal ratio). The essentials:
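GR-bla HeLa cells carrying a GRE-driven beta-lactamase reporter, exposed to compounds for 18 h at 37 C. Reporter activation read as fluorescence after 2 h with LiveBLAzer B/G FRET substrate at room temperature.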

A short description of assay [8]: qHTS assay for identifying genotoxic compounds that show differential cytotoxicity against isogenic chicken DT40 cell lines with known DNA damage response pathways - wild type cell line (AID 743012). Note: nearly all actives have a fitted effect of over 60% in size. Note: potency is the fitted concentration of half-maximal effect. The essentials: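 Wild-type DT40 cells (300/well) exposed to compounds for 40 hours at 37 C/5% CO2. Viability read by CellTiter-Glo luminescence after 30 min at room temperature.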

Assay [9] in a line: qHTS assay for identifying genotoxic compounds that show differential cytotoxicity against isogenic chicken DT40 cell lines with known DNA damage response pathways - Rev3 mutant cell line (AID 743014). Note: nearly all actives have a fitted effect of over 55% in size. Note: potency is the fitted concentration of half-maximal effect.
Assay [10] in a line: qHTS assay for identifying genotoxic compounds that show differential cytotoxicity against isogenic chicken DT40 cell lines with known DNA damage response pathways - Rad54/Ku70 mutant cell line (AID 743015). Note: nearly all actives have a fitted effect of over 60% in size. Note: potency is the fitted concentration of half-maximal effect.
Assay [11] in a line: qHTS assay to identify small molecule antagonists of the thyroid receptor (TR) signaling pathway - cell viability counter screen (AID 743064). Note: nearly all actives have a fitted effect of over 50% in size. The essentials:
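GH3.TRE-Luc cells, 4 h pre-plating; cpd + T3 1 nM final; 37 °C 23.5 h; CellTiter-Fluor 30 min; fluorescence read.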

A short description of assay [12]: qHTS assay to identify small molecule antagonists of the thyroid receptor (TR) signaling pathway (AID 743065). Note: nearly all actives have a fitted effect of over 55% in size. Note: potency is the fitted concentration of half-maximal effect. Summed up:
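GH3.TRE-Luc rat pituitary cells carrying two TR response elements driving luciferase were plated for 4 h, given compound plus 1 nM T3 (final), and incubated 23.5 h at 37 C. ONE-Glo luminescence measured reporter inhibition; CellTiter-Fluor fluorescence tracked cytotoxicity.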

Assay [13] deals with thyroid hormone receptor (rat, GH3 cells). The experiment in a line: qHTS assay to identify small molecule agonists of the thyroid receptor (TR) signaling pathway (AID 743066; calls by dose curve).
Assay [14] addresses Estrogen receptor (Homo sapiens) (UniProt P03372). As to the kind of experiment: qHTS assay to identify small molecule agonists of the estrogen receptor alpha (ER-alpha) signaling pathway (AID 743075; calls by dose curve;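 note: HEK293 GripTite cells with ER-alpha and UAS-driven beta-lactamase reporter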).
For assay [15], the target named is Nuclear receptor subfamily 1 group I member 2 (Homo sapiens) (UniProt O75469). As to the kind of experiment: Human pregnane X receptor (PXR) activation by small molecules, qHTS assay (AID 1346985). Note: nearly all actives have a fitted effect of over 40% in size. Summed up: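 DPX-2 cells (HepG2 co-transfected with a PXR response element and a CYP3A4-promoter luciferase construct) were seeded at 2,000 per well, rested 5 hr at 37C, then exposed to DMSO-dissolved compounds for 24 hr. Activation was read as luciferase luminescence.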

Assay [16] can be described thus: qHTS assay for small molecule agonists of the p53 signaling pathway (AID 651631; calls by dose curve; note: nearly all actives have a fitted effect of over 15% in size). Summed up: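 p53RE-bla HCT-116 cells; compounds 16 h, 37 °C; LiveBLAzer B/G FRET substrate 2 h RT; fluorescence intensity read-out, qHTS format.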
The nature of assay [17]: qHTS assay to identify small molecule antagonists of the glucocorticoid receptor (GR) signaling pathway - cell viability counter screen (AID 720693). Note: nearly all actives have a fitted effect of over 55% in size.
Assay [18] can be described thus: qHTS assay to identify small molecule antagonists of the estrogen receptor alpha (ER-alpha) signaling pathway using the BG1 cell line (AID 743080; calls by dose curve;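 note: BG1 cells stimulated with 17beta-estradiol alongside compound; nearly all actives have a fitted effect of over 25% in size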; note: potency is the fitted concentration of half-maximal effect). Summed up: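 Quantitative HTS on the Tox21 10K library: BG1 cells with endogenous ER-alpha and ERE-luciferase reporter, 17beta-estradiol stimulation, 21.5 h compound exposure, luminescence endpoint with parallel fluorescence cytotoxicity counter-read.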

A short description of assay [19]: qHTS assay to identify small molecule that activate the aryl hydrocarbon receptor (AhR) signaling pathway - cell viability counter screen (AID 743086).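 Note: HepG2 liver cells carrying the AhR DRE luciferase reporter; series mostly up to about 70 µM; nearly all actives have a fitted effect of over 45% in size.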 The essentials:
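HepG2-AhR-luc (HG2L7.5c1) cells, 4000/well, were preincubated 5 h at 37C, exposed to compound in qHTS format for 24 hr at 37C, then given CellTiter-Fluor for 30 min; viability was read as fluorescence in the reporter wells.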

Assay [20] deals with Peroxisome proliferator-activated receptor gamma (Homo sapiens) (UniProt P37231). The experiment in a line: qHTS assay to identify small molecule agonists of the peroxisome proliferator-activated receptor gamma (PPARg) signaling pathway (AID 743094; active = well fitted activation curve with a large enough effect in the signal ratio in the repeat runs, not every such curve was filed as active; the % refers to the signal ratio). Summed up: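 GeneBLAzer PPARg UAS-bla HEK293H cells were plated, rested 5 h, then exposed to compounds for 17 h at 37C. Beta-lactamase activity was read by LiveBLAzer B/G FRET substrate fluorescence after 1 h at room temperature.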

Records with an inconclusive call do not appear. The source made the active and inactive calls. Unless noted, calls come from the whole dose curve; as a rule, active = well fitted curve in the direction sought with a large enough effect in the repeat runs; inconclusive = weak or mixed curves; inactive = no such curve, though single readings can be large; an effect the other way counts as inactive or inconclusive.

Peroxisome proliferator-activated receptor gamma (Homo sapiens), sequence (P37231 whole entry, looked up): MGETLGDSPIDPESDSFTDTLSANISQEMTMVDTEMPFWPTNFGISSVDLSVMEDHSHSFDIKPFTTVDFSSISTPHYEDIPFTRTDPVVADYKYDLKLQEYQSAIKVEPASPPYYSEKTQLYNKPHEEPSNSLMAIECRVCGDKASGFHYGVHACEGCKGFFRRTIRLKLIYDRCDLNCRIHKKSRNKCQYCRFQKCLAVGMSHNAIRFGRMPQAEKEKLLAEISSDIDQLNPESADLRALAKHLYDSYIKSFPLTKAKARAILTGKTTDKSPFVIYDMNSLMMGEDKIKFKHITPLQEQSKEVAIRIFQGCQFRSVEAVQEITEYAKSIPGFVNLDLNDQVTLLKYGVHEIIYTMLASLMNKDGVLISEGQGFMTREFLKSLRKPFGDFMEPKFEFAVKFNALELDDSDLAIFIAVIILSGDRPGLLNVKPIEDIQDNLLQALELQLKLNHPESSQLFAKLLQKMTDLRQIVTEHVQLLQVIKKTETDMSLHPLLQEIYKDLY
Glucocorticoid receptor (Homo sapiens), sequence (P04150 whole entry, looked up): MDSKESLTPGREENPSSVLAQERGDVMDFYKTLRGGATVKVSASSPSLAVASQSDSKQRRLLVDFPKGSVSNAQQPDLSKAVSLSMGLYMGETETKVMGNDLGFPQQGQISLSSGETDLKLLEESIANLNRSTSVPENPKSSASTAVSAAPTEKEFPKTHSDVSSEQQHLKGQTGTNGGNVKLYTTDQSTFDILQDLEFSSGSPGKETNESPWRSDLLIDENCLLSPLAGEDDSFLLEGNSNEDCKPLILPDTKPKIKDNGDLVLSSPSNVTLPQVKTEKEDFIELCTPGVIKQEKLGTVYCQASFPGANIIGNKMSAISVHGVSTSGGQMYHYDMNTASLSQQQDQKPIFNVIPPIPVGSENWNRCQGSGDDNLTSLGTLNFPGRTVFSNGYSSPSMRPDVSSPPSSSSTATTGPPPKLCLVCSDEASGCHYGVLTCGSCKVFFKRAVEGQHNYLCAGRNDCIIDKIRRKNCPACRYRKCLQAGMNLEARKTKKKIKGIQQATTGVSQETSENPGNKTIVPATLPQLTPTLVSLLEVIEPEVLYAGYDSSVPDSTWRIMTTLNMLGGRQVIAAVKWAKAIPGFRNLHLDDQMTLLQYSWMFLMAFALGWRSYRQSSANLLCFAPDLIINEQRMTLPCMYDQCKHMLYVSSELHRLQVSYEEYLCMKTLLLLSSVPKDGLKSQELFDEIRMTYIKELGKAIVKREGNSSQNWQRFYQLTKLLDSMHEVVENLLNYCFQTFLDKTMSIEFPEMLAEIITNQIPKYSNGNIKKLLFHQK
Estrogen receptor (Homo sapiens), sequence (P03372 whole entry, looked up): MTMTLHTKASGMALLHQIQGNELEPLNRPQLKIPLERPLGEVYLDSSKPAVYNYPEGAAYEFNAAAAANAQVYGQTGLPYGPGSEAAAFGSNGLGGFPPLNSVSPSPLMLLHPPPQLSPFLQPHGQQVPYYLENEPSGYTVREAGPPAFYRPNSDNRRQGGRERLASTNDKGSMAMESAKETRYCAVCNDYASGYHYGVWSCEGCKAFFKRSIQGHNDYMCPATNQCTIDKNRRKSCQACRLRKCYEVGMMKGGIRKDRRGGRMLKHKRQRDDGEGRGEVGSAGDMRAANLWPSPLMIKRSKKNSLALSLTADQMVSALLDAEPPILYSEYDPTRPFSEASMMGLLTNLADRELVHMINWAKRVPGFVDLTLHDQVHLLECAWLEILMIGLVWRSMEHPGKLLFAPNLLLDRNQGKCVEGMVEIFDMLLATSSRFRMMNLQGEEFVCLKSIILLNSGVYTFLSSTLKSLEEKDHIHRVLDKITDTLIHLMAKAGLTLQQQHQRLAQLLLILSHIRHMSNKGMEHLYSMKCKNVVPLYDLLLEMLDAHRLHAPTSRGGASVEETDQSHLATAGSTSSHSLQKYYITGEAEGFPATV

`CC(=O)O[C@H]1C[C@H](O[C@H]2[C@@H](O)C[C@H](O[C@H]3[C@@H](O)C[C@H](OC4CC[C@@]5(C)[C@H](CC[C@@H]6[C@@H]5CC[C@]5(C)[C@@H](C7=CC(=O)OC7)CC[C@]65O)C4)O[C@@H]3C)O[C@@H]2C)O[C@H](C)[C@H]1O[C@@H]1O[C@H](CO)[C@@H](O)[C@H](O)[C@H]1O` (some centres not stated): the Potency in assay [1] was 0.298 µM (active); in [2], 0.393 µM (active); in assay [8], 0.473 µM (active); in assay [9], 0.473 µM (active); in assay [10] it was 0.596 µM (active). Further, the molecule was classed as inactive in [3] and in assay [6]. The Potency entry in assay [4], in [5], in assay [7], in [11], in assay [12] and in assay [13] was “inactive” in each case. In addition, the Potency entry in assay [14] and in assay [15] was “inactive” throughout.

Turning to `Cc1nnc2n1-c1ccc(Cl)cc1C(c1ccccc1)=NC2`, the Potency entry in assay [16], in assay [1], in assay [4], in assay [5], in [7] and in [17] was “inactive” each time. The Potency result in assay [8], in assay [9], in assay [13], in [14] and in [19] was “inactive” in each case. The outcome in [3] and in assay [6] was inactive. The Potency in [12] was 26.6 µM (active); in [18], 11.9 µM (active).

`CC(N)Cc1ccc(O)cc1` (configuration not stated): the Potency entry in [16], in assay [4], in assay [5], in assay [7], in [17] and in assay [8] was “inactive” each time. For the same molecule, the Potency entry in [9], in [10], in assay [11], in [12], in assay [13] and in [14] was “inactive” in each case. Moreover, the Potency result in assay [18], in assay [19], in assay [20] and in [15] was “inactive” each time. In addition, the call in assay [3] was inactive.

In the case of `O=C1CN(O)C(c2ccccc2)=c2cc(Cl)ccc2=N1`, the Potency entry in assay [16], in assay [2], in assay [4], in [5], in [7] and in [8] was “inactive” in each case. In addition, the Potency result in assay [9], in assay [10], in [11], in assay [12], in assay [13] and in assay [20] was “inactive” throughout. Besides, in assay [15], the Potency entry was “inactive”. For the same molecule, the molecule was classed as inactive in assay [3] and in [6].

With `c1csc(C2(N3CCCCC3)CCCCC2)c1`, the Potency entry in assay [16], in [1], in [2], in [4], in assay [5] and in [17] was “inactive” each time. The Potency result in [8], in assay [9], in assay [10], in assay [11], in assay [12] and in [13] was “inactive” throughout. In addition, the Potency result in [14], in assay [18], in assay [19] and in assay [20] was “inactive” each time. Also, the outcome in assay [6] was inactive.

Turning to `CCON=O`, the Potency result in [1], in assay [2], in assay [4], in assay [5], in assay [7] and in assay [17] was “inactive” each time. Further, the Potency result in [8], in assay [9], in assay [10], in [11], in assay [12] and in [13] was “inactive” throughout. Further, the Potency entry in assay [14], in assay [18], in assay [19], in assay [20] and in assay [15] was “inactive” throughout. In addition, the molecule was classed as inactive in [3] and in assay [6].

With `CNc1ccc(C(=O)CC(O)CCC(C)C2OC(=O)CC(O)CC(=O)CC(O)CC(O)CC(O)CC(O)CC3(O)CC(O)C(C(=O)OC)C(CC(O[C@@H]4O[C@H](C)[C@@H](O)[C@H](N)[C@@H]4O)/C=C/C=C/C=C/C=C/C=C/C=C/C=C/C2C)O3)cc1` (some centres not stated), the Potency result in assay [1], in assay [7], in assay [17], in assay [11], in assay [13] and in [14] was “inactive” each time. Besides, the Potency entry in assay [18], in [19] and in assay [15] was “inactive” throughout. In assay [2], the Potency was 16.8 µM (active). Further, the result in [3] and in assay [6] was inactive.

Consider `CC(=O)OCC(=O)[C@H]1CC[C@H]2[C@@H]3CC[C@H]4C[C@H](O)CC[C@]4(C)[C@H]3C(=O)C[C@]12C`, for which the Potency entry in assay [16], in assay [1], in [2], in assay [4], in [7] and in [17] was “inactive” each time. Also, the Potency result in [8], in assay [9], in assay [10], in assay [11], in assay [12] and in assay [13] was “inactive” throughout. Besides, the Potency result in [14], in assay [18], in [19] and in assay [15] was “inactive” each time. The result in assay [6] was inactive.

The record behind these values is PubChem BioAssay (Tox21).
